What all share (settings): mRNA level, 48 h; actives raise or lower the signal
Read-out in experiment [1]: Fatty acid synthase (Homo sapiens) (UniProt P49327)
In words: LTEA_HepaRG_FASN: Life Technologies and Expression Analysis (LTEA) Assay for Fatty Acid Synthase (FASN) using HepaRG (AID 2283448). The procedure, abridged: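 In human HepaRG cultures, 48 h chemical exposure (up to 100 uM, 0.5% DMSO) preceded TaqMan qRT-PCR of FASN.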

Read-out in experiment [2]: Cyclin D2 (CCND2), CCND2 (gene 894)
In words: LTEA_HepaRG_CCND2: Life Technologies and Expression Analysis (LTEA) Assay for Cyclin D2 (CCND2) using HepaRG (AID 2283449). The procedure, abridged: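 CCND2 transcript levels, quantified by qRT-PCR and normalised to three housekeeping genes, were fitted bidirectionally against 0.5% DMSO. HepaRG cultures were dosed 48 h in duplicate with an 8-point half-log series up to 100 uM.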

Read-out in experiment [3]: Cyclin Dependent Kinase Inhibitor 1A (CDKN1A), CDKN1A (gene 1026)
The experiment in a line: LTEA_HepaRG_CDKN1A: Life Technologies and Expression Analysis (LTEA) Assay for Cyclin Dependent Kinase Inhibitor 1A (CDKN1A) using HepaRG (AID 2283450). The procedure, abridged: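 Cryopreserved HepaRG cells were plated and cultured 48 h, then switched to serum-free induction medium. Chemicals (eight half-log concentrations, top 100 uM, 0.5% DMSO) were applied for 48 h. Lysates underwent qRT-PCR for CDKN1A with housekeeping normalization.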

Read-out in experiment [4]: Cyclin D1 (CCND1), CCND1 (gene 595)
The experiment in a line: LTEA_HepaRG_CCND1: Life Technologies and Expression Analysis (LTEA) Assay for Cyclin D1 (CCND1) using HepaRG (AID 2283451).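 As to AC50: TaqMan qRT-PCR transcript level normalised to ACTB GAPDH and POLR2A housekeeping genes.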 The procedure, abridged:
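Human liver HepaRG line; 48 h dosing, 8 conc. ≤100 uM, 0.5% DMSO; TaqMan qRT-PCR mRNA, 3 housekeeping genes; bidirectional curve fit vs DMSO.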

Read-out in experiment [5]: catalase (CAT), CAT (gene 847)
In words: LTEA_HepaRG_CAT: Life Technologies and Expression Analysis (LTEA) Assay for catalase (CAT) using HepaRG (AID 2283452).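 As to AC50: TaqMan qRT-PCR signal normalized to ACTB GAPDH and POLR2A housekeeping genes.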 The procedure, abridged: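 Expression of CAT was quantified by TaqMan qRT-PCR with ACTB/GAPDH/POLR2A normalization after 48 h chemical exposure of HepaRG. Eight-point half-log series, top 100 uM, in 0.5% DMSO; gain or loss fitted against vehicle.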

Read-out in experiment [6]: flavin-containing dimethylaniline monooxygenases 3 (FMO3), FMO3 (gene 2328)
The experiment in a line: LTEA_HepaRG_FMO3: Life Technologies and Expression Analysis (LTEA) Assay for flavin-containing dimethylaniline monooxygenases 3 (FMO3) using HepaRG (AID 2283453). The procedure, abridged: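 Eight-point concentration-response in serum-free HepaRG cultures (top 100 uM, 0.5% DMSO, 48 h). Read-out: FMO3 mRNA level normalized to three endogenous control genes, fitted bidirectionally versus vehicle.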

Read-out in experiment [7]: Cytochrome P450 (CYP1A1), CYP1A1 (gene 1543)
The experiment in a line: LTEA_HepaRG_CYP1A1: Life Technologies and Expression Analysis (LTEA) Assay for Cytochrome P450 (CYP1A1) using HepaRG (AID 2283454). The gist of the method: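 Induction of CYP1A1 mRNA in a human hepatic cell line was measured 48 h after dosing, with 1 mM phenobarbital as induction positive control and 0.5% DMSO vehicle as baseline for bidirectional curve fitting.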

Read-out in experiment [8]: CFLAR gene, CFLAR (gene 8837)
In words: LTEA_HepaRG_CFLAR: Life Technologies and Expression Analysis (LTEA) Assay for CFLAR gene using HepaRG (AID 2283455). The procedure, abridged:
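Transcript level by qRT-PCR (normalized to ACTB, GAPDH and POLR2A) after 48 h chemical exposure of HepaRG cells, top concentration 100 uM with half-log steps, 0.5% DMSO vehicle, duplicates; fitted bidirectionally against DMSO baseline.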

Read-out in experiment [9]: Forkhead box O1 (FOXO1), FOXO1 (gene 2308)
The experiment in a line: LTEA_HepaRG_FOXO1: Life Technologies and Expression Analysis (LTEA) Assay for Forkhead box O1 (FOXO1) using HepaRG (AID 2283456). The gist of the method:
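FOXO1 transcript quantified by qRT-PCR after 48 h chemical exposure (top 100 uM, half-log steps, 0.5% DMSO) of HepaRG cells, housekeeping-normalized (ACTB/GAPDH/POLR2A). Changes fitted in both directions relative to vehicle.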

Read-out in experiment [10]: growth arrest and DNA damage 45 (GADD45A), GADD45A (gene 1647)
The experiment in a line: LTEA_HepaRG_GADD45A: Life Technologies and Expression Analysis (LTEA) Assay for growth arrest and DNA damage 45 (GADD45A) using HepaRG (AID 2283458). The procedure, abridged:
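Eight-point concentration-response in HepaRG cells: 48 h chemical exposure, 0.5% DMSO vehicle, top dose 100 uM. Normalized qRT-PCR mRNA readout with bidirectional fitting relative to DMSO.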

Read-out in experiment [11]: Forkhead box O3 (FOXO3), FOXO3 (gene 2309)
The experiment in a line: LTEA_HepaRG_FOXO3: Life Technologies and Expression Analysis (LTEA) Assay for Forkhead box O3 (FOXO3) using HepaRG (AID 2283459). The procedure, abridged:
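FOXO3 transcript measured by qRT-PCR (normalized to ACTB, GAPDH, POLR2A) after 48 h exposure of HepaRG cells in serum-free induction medium. Duplicates, eight half-log concentrations up to 100 uM, 0.5% DMSO; gain or loss fitted against DMSO.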

Read-out in experiment [12]: ABC Transporter (ABCB1), ABCB1 (gene 5243)
The experiment in a line: LTEA_HepaRG_ABCB1: Life Technologies and Expression Analysis (LTEA) Assay for ABC Transporter (ABCB1) using HepaRG (AID 2283460). The procedure, abridged: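 ABCB1 transcript level measured by TaqMan qRT-PCR against three housekeeping genes after 48 h chemical exposure of differentiated HepaRG cells. Top concentration 100 uM, half-log steps, eight points, 0.5% DMSO vehicle; bidirectional fit relative to DMSO.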

Read-out in experiment [13]: growth arrest and DNA damage 45 (GADD45B), GADD45B (gene 4616)
The experiment in a line: LTEA_HepaRG_GADD45B: Life Technologies and Expression Analysis (LTEA) Assay for growth arrest and DNA damage 45 (GADD45B) using HepaRG (AID 2283461). The procedure, abridged:
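Values are bidirectional concentration-response fits against 0.5% DMSO controls. Underlying data: qRT-PCR mRNA levels in human HepaRG liver cells treated 48 h in serum-free induction medium, eight concentrations topping at 100 uM.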

Read-out in experiment [14]: ABC Transporter (ABCC3), ABCC3 (gene 8714)
In words: LTEA_HepaRG_ABCC3: Life Technologies and Expression Analysis (LTEA) Assay for ABC Transporter (ABCC3) using HepaRG (AID 2283462). The procedure, abridged: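 Differentiated HepaRG liver cells receive test chemicals at eight concentrations (max 100 uM) for 48 h. Expression of ABCC3 is quantified by qRT-PCR against ACTB, GAPDH and POLR2A, and activity is fitted in both directions against the DMSO control.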

Read-out in experiment [15]: ABC Transporter (ABCB11), ABCB11 (gene 8647)
In words: LTEA_HepaRG_ABCB11: Life Technologies and Expression Analysis (LTEA) Assay for ABC Transporter (ABCB11) using HepaRG (AID 2283463). The gist of the method:
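ABCB11 transcript levels quantified by TaqMan qRT-PCR against three housekeeping genes after 48 h chemical exposure of HepaRG cultures. Concentrations up to 100 uM in half-log steps, 0.5% DMSO vehicle; both induction and suppression scored.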

Read-out in experiment [16]: ABC Transporter (ABCC2), ABCC2 (gene 1244)
In words: LTEA_HepaRG_ABCC2: Life Technologies and Expression Analysis (LTEA) Assay for ABC Transporter (ABCC2) using HepaRG (AID 2283464). The procedure, abridged:
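Gene expression of ABCC2 was determined by qRT-PCR in HepaRG cells exposed 48 h to chemicals (highest 100 uM, half-log dilutions). Activity was fitted in both directions relative to 0.5% DMSO vehicle.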

Read-out in experiment [17]: Broad substrate specificity ATP-binding cassette transporter ABCG2 (Homo sapiens) (UniProt Q9UNQ0)
The experiment in a line: LTEA_HepaRG_ABCG2: Life Technologies and Expression Analysis (LTEA) Assay for ABC Transporter (ABCG2) using HepaRG (AID 2283465). The procedure, abridged:
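ABCG2 transcript was quantified by TaqMan qRT-PCR against three housekeeping genes in HepaRG cells. Cells were treated in duplicate for 48 h across an 8-point half-log series up to 100 uM, with 0.5% DMSO vehicle. Gain or loss versus DMSO was fit.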

Read-out in experiment [18]: ATP-citrate lyase (ACLY), ACLY (gene 47)
The experiment in a line: LTEA_HepaRG_ACLY: Life Technologies and Expression Analysis (LTEA) Assay for ATP-citrate lyase (ACLY) using HepaRG (AID 2283466). The procedure, abridged:
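ACLY mRNA quantified by qRT-PCR on Fluidigm arrays against three housekeeping genes, after 48 h chemical treatment of HepaRG cells (top concentration 100 uM, half-log steps, 0.5% DMSO vehicle). Up- or down-regulation fitted relative to DMSO.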

Read-out in experiment [19]: Peroxisomal acyl-coenzyme A oxidase 1 (ACOX1) gene, ACOX1 (gene 51)
In words: LTEA_HepaRG_ACOX1: Life Technologies and Expression Analysis (LTEA) Assay for Peroxisomal acyl-coenzyme A oxidase 1 (ACOX1) gene using HepaRG (AID 2283467). The gist of the method:
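ACOX1 transcript levels were quantified by TaqMan qRT-PCR against three housekeeping genes after 48 h chemical exposure of differentiated human HepaRG cells. Exposure used eight half-log steps topping at 100 uM, 0.5% DMSO vehicle, in duplicate. Bidirectional curve fits were made relative to DMSO.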

Molecules are shown by their SMILES. Calls of active or inactive are those of the source. The calls were made as follows: active = hit-call score of the fitted dose curve at least 0.9, where 1 is the maximum; inactive = score below 0.9.

Chain of Broad substrate specificity ATP-binding cassette transporter ABCG2 (Homo sapiens) (Q9UNQ0 whole entry, looked up): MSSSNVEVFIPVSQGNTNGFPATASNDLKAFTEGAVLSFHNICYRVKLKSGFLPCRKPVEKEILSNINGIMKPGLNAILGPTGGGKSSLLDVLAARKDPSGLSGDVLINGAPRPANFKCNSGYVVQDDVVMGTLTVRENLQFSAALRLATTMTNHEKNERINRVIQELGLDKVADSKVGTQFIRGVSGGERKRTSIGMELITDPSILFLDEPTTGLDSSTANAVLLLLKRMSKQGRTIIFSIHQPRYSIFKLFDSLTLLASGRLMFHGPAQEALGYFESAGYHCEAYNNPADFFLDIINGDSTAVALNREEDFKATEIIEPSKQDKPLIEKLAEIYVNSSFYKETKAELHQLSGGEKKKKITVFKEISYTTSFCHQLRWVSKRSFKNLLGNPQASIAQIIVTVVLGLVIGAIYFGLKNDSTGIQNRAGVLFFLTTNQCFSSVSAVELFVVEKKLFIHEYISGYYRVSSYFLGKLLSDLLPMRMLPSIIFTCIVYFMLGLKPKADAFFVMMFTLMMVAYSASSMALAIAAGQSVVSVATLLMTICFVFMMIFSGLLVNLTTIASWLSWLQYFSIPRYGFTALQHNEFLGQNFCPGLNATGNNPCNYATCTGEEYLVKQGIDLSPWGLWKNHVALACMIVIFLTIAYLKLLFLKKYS
Chain of Fatty acid synthase (Homo sapiens) (P49327 whole entry, looked up): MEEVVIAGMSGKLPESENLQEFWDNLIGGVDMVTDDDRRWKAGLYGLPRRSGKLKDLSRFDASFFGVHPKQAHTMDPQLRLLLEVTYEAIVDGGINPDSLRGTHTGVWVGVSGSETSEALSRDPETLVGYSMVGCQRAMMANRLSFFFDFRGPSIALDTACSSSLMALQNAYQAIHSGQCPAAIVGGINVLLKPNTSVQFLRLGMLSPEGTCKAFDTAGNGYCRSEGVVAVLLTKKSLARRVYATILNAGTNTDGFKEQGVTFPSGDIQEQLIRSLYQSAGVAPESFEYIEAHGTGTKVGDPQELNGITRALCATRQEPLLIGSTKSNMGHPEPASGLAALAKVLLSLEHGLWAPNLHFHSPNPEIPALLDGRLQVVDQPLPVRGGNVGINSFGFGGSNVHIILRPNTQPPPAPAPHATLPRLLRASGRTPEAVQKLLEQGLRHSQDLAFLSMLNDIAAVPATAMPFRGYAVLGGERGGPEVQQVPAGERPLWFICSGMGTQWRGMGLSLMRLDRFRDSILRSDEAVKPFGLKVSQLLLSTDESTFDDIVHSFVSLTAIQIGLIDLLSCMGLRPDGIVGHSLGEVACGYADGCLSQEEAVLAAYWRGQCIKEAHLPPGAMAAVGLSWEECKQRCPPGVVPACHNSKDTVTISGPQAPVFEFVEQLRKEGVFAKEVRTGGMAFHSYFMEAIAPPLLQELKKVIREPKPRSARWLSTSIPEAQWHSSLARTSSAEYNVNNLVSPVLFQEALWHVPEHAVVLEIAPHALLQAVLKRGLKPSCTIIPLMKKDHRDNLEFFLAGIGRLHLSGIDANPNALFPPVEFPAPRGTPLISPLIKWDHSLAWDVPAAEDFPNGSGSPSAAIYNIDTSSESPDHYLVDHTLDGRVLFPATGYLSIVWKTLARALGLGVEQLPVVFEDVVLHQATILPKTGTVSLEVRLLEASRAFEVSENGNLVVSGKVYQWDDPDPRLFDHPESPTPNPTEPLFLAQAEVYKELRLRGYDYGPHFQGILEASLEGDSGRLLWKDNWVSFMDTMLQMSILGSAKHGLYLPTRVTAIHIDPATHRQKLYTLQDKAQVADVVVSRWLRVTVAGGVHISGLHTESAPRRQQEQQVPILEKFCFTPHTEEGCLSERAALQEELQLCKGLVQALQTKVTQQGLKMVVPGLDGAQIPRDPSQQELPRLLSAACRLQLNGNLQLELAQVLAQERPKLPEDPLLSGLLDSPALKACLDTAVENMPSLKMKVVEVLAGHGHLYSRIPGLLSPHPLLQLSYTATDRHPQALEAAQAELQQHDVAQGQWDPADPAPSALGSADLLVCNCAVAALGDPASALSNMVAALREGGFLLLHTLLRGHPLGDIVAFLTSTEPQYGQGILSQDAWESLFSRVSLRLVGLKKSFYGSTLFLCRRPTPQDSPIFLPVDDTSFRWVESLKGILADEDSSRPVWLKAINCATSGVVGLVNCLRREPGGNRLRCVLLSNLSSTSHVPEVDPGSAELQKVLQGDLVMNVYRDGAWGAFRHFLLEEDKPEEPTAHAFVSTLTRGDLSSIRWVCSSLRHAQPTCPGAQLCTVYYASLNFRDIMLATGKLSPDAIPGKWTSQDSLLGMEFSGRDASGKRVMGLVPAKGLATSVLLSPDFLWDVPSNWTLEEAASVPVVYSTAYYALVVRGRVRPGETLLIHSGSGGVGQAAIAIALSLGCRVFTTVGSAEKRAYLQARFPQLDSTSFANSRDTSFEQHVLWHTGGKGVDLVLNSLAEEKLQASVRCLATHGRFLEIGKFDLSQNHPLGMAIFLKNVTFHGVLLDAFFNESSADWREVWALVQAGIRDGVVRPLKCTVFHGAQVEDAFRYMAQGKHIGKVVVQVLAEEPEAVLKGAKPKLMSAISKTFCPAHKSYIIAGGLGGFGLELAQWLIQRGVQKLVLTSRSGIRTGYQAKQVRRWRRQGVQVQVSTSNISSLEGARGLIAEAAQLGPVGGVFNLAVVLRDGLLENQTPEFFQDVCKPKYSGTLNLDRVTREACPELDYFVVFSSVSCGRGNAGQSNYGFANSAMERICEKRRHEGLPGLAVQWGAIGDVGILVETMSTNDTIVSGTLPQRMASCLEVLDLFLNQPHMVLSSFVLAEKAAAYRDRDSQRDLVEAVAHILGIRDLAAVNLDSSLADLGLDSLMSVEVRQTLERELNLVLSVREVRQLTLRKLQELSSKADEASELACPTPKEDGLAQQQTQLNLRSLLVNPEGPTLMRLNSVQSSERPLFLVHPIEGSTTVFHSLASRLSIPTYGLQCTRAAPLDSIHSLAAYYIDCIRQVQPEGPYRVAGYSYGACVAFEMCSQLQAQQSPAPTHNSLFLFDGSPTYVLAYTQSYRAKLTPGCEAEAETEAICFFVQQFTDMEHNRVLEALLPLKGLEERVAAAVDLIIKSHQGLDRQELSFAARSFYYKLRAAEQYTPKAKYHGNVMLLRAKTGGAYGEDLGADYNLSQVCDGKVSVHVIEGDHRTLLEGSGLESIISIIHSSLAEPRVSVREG

On to `CN(C)C(=O)Nc1cccc(C(F)(F)F)c1`, for which the compound was classed as inactive in [1], in [2], in experiment [3], in experiment [4], in experiment [5] and in experiment [6]. The compound was classed as inactive in experiment [8], in experiment [9], in experiment [11], in [12], in experiment [13] and in experiment [14]. Besides, the compound was called inactive in experiment [15], in [16], in experiment [17], in [18] and in experiment [19]. Further, the AC50 was 24.7 µM (active) in [7] and 79.2 µM (active) in experiment [10].
Take `Nc1nc(N)nc(NC2CC2)n1`: the call in experiment [1], in [3], in [4], in experiment [5], in experiment [6] and in experiment [8] was inactive. Also, the result in experiment [9], in [10], in [11], in experiment [12], in experiment [13] and in [14] was inactive. For the same compound, the compound was classed as inactive in [15], in experiment [16], in experiment [17], in experiment [18] and in experiment [19]. Besides, the AC50 in [7] was 50 µM (active).
In the case of `FC(F)C(F)(F)OCC(Cn1cncn1)c1ccc(Cl)cc1Cl` (stereo not drawn), the AC50 is 81.5 µM (active) in experiment [1]; 33.6 µM (active) in experiment [3]; 97.3 µM (active) in experiment [4]; 49.8 µM (active) in experiment [5]; 35.6 µM (active) in experiment [6]; 3.17 µM (active) in experiment [7]. For the same compound, the AC50 in experiment [8] was 78.4 µM (active); in experiment [9], 75.3 µM (active); in experiment [10], 74.2 µM (active); in [14], 21.1 µM (active); in [15], 36.6 µM (active); in experiment [16], 75.9 µM (active). The AC50 was 15 µM (active) in experiment [17], 12.2 µM (active) in experiment [18] and 53.6 µM (active) in [19]. For the same compound, the call in experiment [11], in experiment [12] and in experiment [13] was inactive.
Turning to `CCOC(=O)CC(SP(=O)(OC)OC)C(=O)OCC` (stereo not drawn), the compound was classed as inactive in [1], in experiment [3], in experiment [4], in [5], in [6] and in [8]. For the same compound, the call in experiment [9], in experiment [10], in experiment [11], in [12], in [13] and in experiment [14] was inactive. Further, the compound was called inactive in experiment [16], in experiment [17], in experiment [18] and in experiment [19]. Moreover, the figures for the AC50 in experiment [7] and in experiment [15] were 30.8 µM (active) and 22.7 µM (active), respectively.

By AC50 is commonly meant the concentration at which the activity in the assay is half-maximal.

For the origin of these results see PubChem BioAssay (EPA / NIEHS).
